Experimental findings from PubChem BioAssay (NCI) are described below.

About 83,000 compounds went through this panel and 20% of them were active in at least one assay; those are over-represented in the sample as a whole.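 Growth was measured after 48 h exposure to one concentration of compound in 96-well plates. Values under 10 count as active.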 Calls of active or inactive are those of the source.

This assay has as its system HL-60(TB) leukemia. Kind of assay: NCI-60 one-dose screen, 48 h (100 = growth as untreated, 0 = no growth, -100 = all killed). Particulars: 10 µM unless noted.
In the case of `Cc1cc(Cl)nc(NCc2cc(Nc3ccnc4cc(Cl)ccc34)ccc2F)n1`, the growth was 42.4% (inactive).

Regarding `O=C(CCCCl)NNc1nccc(Nc2ccc(S(=O)(=O)Nc3ccncc3)cc2)n1`, the growth is 127% (inactive). With `Cc1cc(C)n(C(=O)CSc2nc3sc4c(c3c(=O)n2-c2ccccc2)CCCCC4)n1` the figure was 107% (inactive); with `O=S(=O)(NCCCNc1nccc(-c2c(-c3ccccc3)nc3occn23)n1)c1ccc(Cl)cc1`, 101% (inactive). As to `CCOc1ccc(-c2nc3ccc(-c4nc5ccc(N6CCN(C)CC6)cc5[nH]4)cc3[nH]2)cc1`, the growth is -57.9% (active).

For the compound `O=C(Cc1ccc(F)c(Cl)c1)Nc1cc(C2(C(F)(F)F)CC2)nn1CC1CCCCC1`, the growth is 14.8% (inactive). Take `C=CCSc1nnc(COc2ccc3c(C)c(Cc4ccccc4)c(=O)oc3c2C)o1`: the growth is 96.1% (inactive). With `COc1ccc(-c2csc(NC(=O)CO[N+](=O)[O-])n2)cc1` the figure was 107% (inactive). With `COc1cc2c(cc1OCCCCCCN1CCN(c3ncnc4ccccc34)CC1)N=CC1CCCN1C2=O` (centres undefined), the growth is -43.3% (active). Take `CC/C=C\C[C@H](O)C/C=C1/C(=O)C=C[C@@]1(C)C/C=C\CCCC(=O)OC`: the growth was 98.9% (inactive). Under `CC(C)(C#N)c1cc(C(=O)Nc2cc(Nc3ncccc3-c3ncnc4nc[nH]c34)ccc2F)cc(C(F)(F)F)c1` stands 35.3% (inactive); under `N#C/C(=C(/O)CCCO)c1nc2ccccc2c(=O)[nH]1`, 102% (inactive). Regarding `CC1(C)S[C@@H]2[C@H](NC(=O)[C@H](C(=O)O)c3cccs3)C(=O)N2[C@H]1C(=O)O`, the growth is 106% (inactive). Consider `Nc1cc(-c2ccc(Cl)cc2)nn1-c1nc(-c2ccc(Br)cc2)cs1`, for which the growth is 96.3% (inactive). With `CCN(CC)CCOc1cccc2c1C(=O)c1ccccc1C2=O` the figure was 93.3% (inactive). As to `COc1cccc(-c2nn(-c3ccccc3)cc2-c2ccnc(NCCNS(=O)(=O)c3ccc(C(F)(F)F)cc3)c2)c1`, the growth is -20.9% (active).

Regarding `OC(c1cc(-c2ccc(C(F)(F)F)cc2)nc(-c2ccc(C(F)(F)F)cc2)c1)C1CCCCN1` (centres undefined), the growth was -61.8% (active). Take `CNC1=C(Br)C(=O)c2c(C(=O)OC)c(C)nc(C)c2C1=O`: the growth was 24.5% (inactive). With `CN(CCc1ccccc1)C(=S)N(C(=O)c1ccc([N+](=O)[O-])cc1)c1ccc(Cl)cc1` the figure was 45% (inactive); with `COc1cc(-c2c(-c3ccccc3)c[nH]c2C(=O)NCCCO)c(OC)c2c1OCO2`, 91.4% (inactive). With `CN(C)c1ccc(C2(Cl)c3ccccc3N(C)c3ccccc32)cc1`, the growth is 17.5% (inactive). As for `CNC(=O)c1cc(Oc2ccc3c(c2)sc2nc(-c4ccc(NC(=O)Nc5ccc(Cl)c(C(F)(F)F)c5)cc4)cn23)ccn1`, the growth is 32.2% (inactive). `CC[C@@H](C(=O)[C@@H](C)[C@@H](O)[C@H](C)[C@@H]1O[C@@H]([C@@H](CC)C(=O)O)CC[C@@H]1C)C1O[C@]2(C=CC(=O)[C@]3(CC[C@@](C)([C@H]4CC[C@](O)(CC)[C@H](C)O4)O3)O2)[C@H](C)C[C@@H]1C` (some centres undefined): the growth is -32.7% (active). For the compound `Cn1c(-c2ccccc2)cc(=O)cc1-c1ccccc1`, the growth is 99.8% (inactive). As for `COCCCN=C(N)c1ccc(NC(=O)c2ccc(C(=O)Nc3ccc(C(N)=NCCCOC)cc3)cc2)cc1`, the growth was 71.3% (inactive). Take `CC(C)[C@@H]1C=C2CC[C@H]3[C@](C)(CN)CCC[C@]3(C)[C@H]2CC1`: the growth is 70.1% (inactive). With `Nc1ncnc2c1c(-c1ccc(Oc3ccccc3)cc1)nn2C[C@H]1SSC[C@H]1O`, the growth was -31.9% (active). As to `COc1ccc(C(=O)/C=C/C23c4ccccc4C(c4ccccc42)C2C(=O)NC(=O)C23)cc1` (centres undefined), the growth was 92% (inactive). With `Cc1nc2oc3ccccc3c(=O)c2cc1C(=O)NCc1ccccc1`, the growth is 69.5% (inactive).

With `CC(=O)OCC1CCCO1` (centres undefined), the growth is 84.7% (inactive). On to `O=C1c2c(O)cc(O)cc2OC(c2ccc(O)c(O)c2)C1O` (centres undefined), for which the growth is 110% (inactive). In the case of `C=C(C)[C@@H]1CC[C@]2(C(N)=O)CC[C@]3(C)[C@H](CC[C@@H]4[C@@]5(C)CC[C@H](OCCC#N)C(C)(C)[C@@H]5CC[C@]43C)[C@@H]12`, the growth is 99.9% (inactive). For `O=C(O)c1cn(C2CC2)c2cc(N3CCN(Cc4nnc(Nc5ccccc5)o4)CC3)c(F)cc2c1=O`, the growth is 91.4% (inactive). For `COc1ccc(C2OC(N)=C(O)C2=O)cc1OC` (centres undefined), the growth is 92.6% (inactive). For the compound `N#CC1c2ccccc2C=CN1C(=O)N(c1ccccc1)c1ccccc1` (centres undefined), the growth was -8.07% (active).

Turning to `O=C(Nc1ccc(CN2CCOCC2)c(C(F)(F)F)c1)c1nc2ccc3[nH]ncc3c2c2c1CCCC2`, the growth was 98.1% (inactive). `[2H]C([2H])([2H])Oc1ccc(F)cc1/C=C/C(=O)/C=C(/C=C/c1cc(F)ccc1OC([2H])([2H])[2H])OB(F)F`: the growth is 30.1% (inactive).

In the case of `Cc1cn([C@]2(CF)O[C@H](CO)C2C)c(=O)[nH]c1=O` (some centres undefined), the growth is 105% (inactive). With `CN1C(=C2C(=O)OC(C)(C)OC2=O)CCC1C(=O)NCc1ccc(Cl)cc1Cl` (centres undefined) the figure was 83.7% (inactive).
